Values joined by “and” are separate entries in the source; they are usually repeats but may differ in a detail not shown here. Identical values can stand only once. Inconclusive results are not listed. Where a call stands in place of a potency, no number is given. Active and inactive are the calls of the source. Unless noted, calls come from the whole dose curve; as a rule, active = well fitted curve in the direction sought with a large enough effect; inconclusive = small, poorly fitted or top-dose-only effect, or another doubt; inactive = no such curve, though single readings can be large; an effect the other way counts as inactive or inconclusive.
How the values were obtained:
[1] = Cell Viability - NIH 3T3 (AID 541); details: NIH 3T3 cell viability, qHTS; activity change, negative = cytotoxicity: at 92.2 µM (top of the series); note: nearly all actives have a fitted effect of over 25% in size
Procedure, shortened: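 Luminescent ATP signal (CellTiter-Glo) served as the viability read-out after NIH 3T3 cells were exposed to compounds over a concentration range for 40 hr at 37 °C. Hill-equation modelling of concentration-response data gave AC50.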

[2] = Cell Viability - SH-SY5Y (AID 544); details: SH-SY5Y neuroblastoma cell viability; viability change, negative = cytotoxic: at 92.2 µM (top of the series); note: nearly all actives have a fitted effect of over 55% in size
Procedure, shortened: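 Luminescent ATP read-out (CellTiter-Glo) measures loss of viable SH-SY5Y neuroblastoma cells after 40 hr compound exposure at 37 °C. AC50 values derive from standard Hill modelling of qHTS concentration-response data.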

[3] = Cell Viability - LYMP2-001 (AID 921); note: nearly all actives have a fitted effect of over 70% in size
Procedure, shortened: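 Human lymphoblastoid cells (Coriell), 2500 per well, were preincubated 5 hr at 37 C, then exposed to compounds in complete medium for 24 hr at 37 C. Cellular ATP was read by CellTiter-Glo luminescence; AC50 from Hill fits of concentration-response data.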

[4] = Cell Viability - LYMP1-003 - Assay at 40 hr (AID 964); note: nearly all actives have a fitted effect of over 60% in size
Procedure, shortened: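 Cells were seeded at 2500 per well and incubated 5 hr at 37 C. Compounds were added across a concentration series and left 40 hr at 37 C. CellTiter-Glo was added for 30 min at room temperature before luminescence reading.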

[5] = Cell Viability - LYMP2-004 (AID 966); note: nearly all actives have a fitted effect of over 65% in size
Procedure, shortened: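 Cells seeded 2500/well, rested 5 hr at 37 C, dosed across a concentration series, incubated 24 hr at 37 C, then CellTiter-Glo added for 30 min at room temperature and luminescence read. Hill fitting gave AC50.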

[6] = Cell Viability - LYMP2-015 (AID 971); note: nearly all actives have a fitted effect of over 55% in size
Procedure, shortened: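 Luminescent ATP read-out (CellTiter-Glo) served as the viability measure after lymphoblastoid cells were exposed to compounds for 24 hours at 37 C. Concentration-response data were fitted with the Hill equation to give AC50.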

[7] = Cell Viability - LYMP2-017 (AID 972); note: nearly all actives have a fitted effect of over 55% in size
Procedure, shortened: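 2500 cells/well, 5 h 37 C; cpd 24 h 37 C in complete medium; CellTiter-Glo, 30 min RT; luminescence (ATP). AC50 via Hill fit, qHTS.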

[8] = Cell Viability - LYMP2-025 (AID 976)
Procedure, shortened: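 Seed 2500 LYMP2-025 cells/well; 5 hr at 37 C; add compound; 24 hr at 37 C; add CellTiter-Glo; 30 min RT; read luminescence. AC50 from Hill-modelled concentration-response.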

[9] = Cell Viability - LYMP2-006 (AID 978); note: nearly all actives have a fitted effect of over 60% in size
Procedure, shortened: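 Human lymphoblastoid cells, 2500 per well, were preincubated 5 hr at 37 C, then exposed to compounds for 24 hr at 37 C in complete medium. Viability was read as intracellular ATP by CellTiter-Glo luminescence; AC50 from Hill-equation fits of qHTS concentration-response data.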

[10] = Cell Viability - LYMP2-010 (AID 981); note: nearly all actives have a fitted effect of over 55% in size
Procedure, shortened: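 Luminescent ATP signal (CellTiter-Glo) served as the viability read-out. Cells of the human lymphoblastoid line were treated with compound over a concentration range for 24 hours at 37 C, and AC50 values came from Hill-equation modeling.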

[11] = Cell Viability - LYMP2-012 (AID 982)
[12] = Cell Viability - LYMP2-014 (AID 983); note: nearly all actives have a fitted effect of over 50% in size
Procedure, shortened: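 Luminescent ATP signal (CellTiter-Glo, 30 min at room temperature) serves as the viability read-out after 24 hr compound exposure at 37 C. Cells were seeded at 2500 per well and settled 5 hr beforehand.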

[13] = Cell Viability - LYMP2-022 (AID 987); note: nearly all actives have a fitted effect of over 55% in size
Procedure, shortened: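 qHTS: human lymphoblastoid cells 2500/well; 5 hr 37 C; cpd added; 24 hr 37 C; CellTiter-Glo, 30 min RT; luminescence. AC50 via Hill fit; tetraoctylammonium bromide positive ctrl.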

[14] = qHTS assay for small molecule agonists of retinoid X receptor alpha signaling (AID 588544; calls by dose curve); details: HEK293T RXRa-UAS-bla, beta-lactamase reporter, 18 h; 530 nm emission
[15] = molecular target: Retinoic acid receptor RXR-alpha (Homo sapiens) (UniProt P19793); assay: as above
[16] = molecular target: Thyroid hormone receptor beta (Homo sapiens) (UniProt P10828); assay: qHTS assay for small molecule agonists of thyroid hormone receptor beta signaling (AID 588545; calls by dose curve)
Procedure, shortened: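 Beta-lactamase reporter activity under TR response element control is measured in HEK 293 cells after 18 hrs compound exposure. Signal is ratiometric CCF4 fluorescence, 460/530 nm.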

[17] = qHTS assay for small molecule antagonists of retinoid X receptor alpha signaling (AID 588546; active = well fitted inhibition curve with a large enough effect in the signal ratio, with a control signal flat, not every such curve was filed as active; the % refers to the signal ratio;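 note: cells stimulated with 9-cis-retinoic acid as agonist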); details: HEK293T RXRa-UAS-bla, beta-lactamase ratio, antagonist mode; measured here: W530 green channel, cytotoxicity proxy
Procedure, shortened: (§1)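 Beta-lactamase reporter inhibition, read as CCF4 fluorescence ratio (ex 405, em 460/530 nm) after 2 h at RT. HEK293T UAS-bla cells, 2500/well, were stimulated with 9-cis-RA at 500 or 100 nM final alongside test compound for 18 h at 37 C.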

[18] = molecular target: Retinoic acid receptor RXR-alpha (Homo sapiens) (UniProt P19793); assay: as above; details: HEK293T RXRa-UAS-bla, beta-lactamase ratio, antagonist mode
Procedure, shortened: as §1

[19] = molecular target: Thyroid hormone receptor beta (Homo sapiens) (UniProt P10828); assay: qHTS assay for small molecule antagonists of thyroid hormone receptor beta signaling (AID 588547; active = well fitted inhibition curve with a large enough effect in the signal ratio, with a control signal flat, not every such curve was filed as active; the % refers to the signal ratio;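 note: cells stimulated with 0.4 nM T3 agonist during compound exposure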); details: TR-UAS-bla HEK293, beta-lactamase ratio, antagonist mode, 18 h
Procedure, shortened: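 TR-UAS-bla GripTite HEK293 cells in 2% charcoal/dextran FBS medium were preincubated 4 h at 37 C, given compound (0.59 nM to 92 uM) plus 0.4 nM T3 (final) for 18 h, then CCF4 for 2 h at RT; Hill fit gave IC50.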

[20] = molecular target: Voltage-gated inwardly rectifying potassium channel KCNH2 (Homo sapiens) (UniProt Q12809); assay: qHTS Assay for Small Molecule Inhibitors of the Human hERG Channel Activity (AID 588834);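 note: top concentration of the series differs between compounds; lower thallium flux fluorescence means stronger hERG block; nearly all actives have a fitted effect of over 50% in size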
Procedure, shortened: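 U2OS cells transduced with hERG via BacMam (MOI ~100), plated 2000/well, loaded with FluxOR thallium dye, compound ~10 min, then stimulation buffer; fluorescence decrease read kinetically; AC50 from Hill fits.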

Sequence of Thyroid hormone receptor beta (Homo sapiens) (P10828 whole entry, looked up): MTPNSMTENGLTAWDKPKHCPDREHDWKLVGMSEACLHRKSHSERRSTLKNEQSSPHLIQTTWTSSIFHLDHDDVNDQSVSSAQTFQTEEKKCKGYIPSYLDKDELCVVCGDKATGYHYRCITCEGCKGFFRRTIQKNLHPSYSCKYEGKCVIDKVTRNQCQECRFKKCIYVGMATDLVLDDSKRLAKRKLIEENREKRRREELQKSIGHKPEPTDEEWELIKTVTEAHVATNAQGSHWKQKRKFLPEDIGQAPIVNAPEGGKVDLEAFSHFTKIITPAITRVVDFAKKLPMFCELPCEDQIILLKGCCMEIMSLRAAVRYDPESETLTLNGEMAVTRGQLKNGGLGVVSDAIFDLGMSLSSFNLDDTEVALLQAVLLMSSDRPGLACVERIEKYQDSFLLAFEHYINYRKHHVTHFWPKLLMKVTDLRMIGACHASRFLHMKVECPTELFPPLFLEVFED
Sequence of Voltage-gated inwardly rectifying potassium channel KCNH2 (Homo sapiens) (Q12809 whole entry, looked up): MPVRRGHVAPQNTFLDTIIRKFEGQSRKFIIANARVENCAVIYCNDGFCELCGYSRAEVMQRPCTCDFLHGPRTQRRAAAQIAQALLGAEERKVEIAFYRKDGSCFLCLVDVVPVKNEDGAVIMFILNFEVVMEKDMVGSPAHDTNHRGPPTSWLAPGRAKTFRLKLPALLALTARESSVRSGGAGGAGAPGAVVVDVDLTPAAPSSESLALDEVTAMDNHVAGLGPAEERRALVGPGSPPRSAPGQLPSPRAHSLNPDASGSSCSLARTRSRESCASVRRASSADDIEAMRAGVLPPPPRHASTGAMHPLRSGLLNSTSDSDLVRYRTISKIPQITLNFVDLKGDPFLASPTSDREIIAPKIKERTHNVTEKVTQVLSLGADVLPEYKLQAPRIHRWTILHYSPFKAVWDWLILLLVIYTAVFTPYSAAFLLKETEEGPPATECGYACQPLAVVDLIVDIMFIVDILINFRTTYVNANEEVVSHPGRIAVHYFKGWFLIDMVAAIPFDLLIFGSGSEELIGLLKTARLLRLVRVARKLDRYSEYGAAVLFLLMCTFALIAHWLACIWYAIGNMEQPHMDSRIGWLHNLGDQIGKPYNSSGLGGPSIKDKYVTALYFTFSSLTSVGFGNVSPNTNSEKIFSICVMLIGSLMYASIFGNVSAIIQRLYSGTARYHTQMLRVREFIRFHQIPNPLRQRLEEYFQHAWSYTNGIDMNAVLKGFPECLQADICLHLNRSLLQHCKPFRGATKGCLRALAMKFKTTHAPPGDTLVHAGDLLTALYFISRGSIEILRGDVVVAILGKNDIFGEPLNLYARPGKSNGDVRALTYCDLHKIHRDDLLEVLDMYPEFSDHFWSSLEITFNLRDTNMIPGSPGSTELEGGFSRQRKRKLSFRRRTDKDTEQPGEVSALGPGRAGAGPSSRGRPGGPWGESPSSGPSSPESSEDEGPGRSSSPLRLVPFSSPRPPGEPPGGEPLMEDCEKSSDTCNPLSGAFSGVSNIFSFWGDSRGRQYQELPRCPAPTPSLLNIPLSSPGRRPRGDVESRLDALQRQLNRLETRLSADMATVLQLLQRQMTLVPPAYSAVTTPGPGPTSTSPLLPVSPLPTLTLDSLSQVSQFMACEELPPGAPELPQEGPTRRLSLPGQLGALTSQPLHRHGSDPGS
Sequence of Retinoic acid receptor RXR-alpha (Homo sapiens) (P19793 whole entry, looked up): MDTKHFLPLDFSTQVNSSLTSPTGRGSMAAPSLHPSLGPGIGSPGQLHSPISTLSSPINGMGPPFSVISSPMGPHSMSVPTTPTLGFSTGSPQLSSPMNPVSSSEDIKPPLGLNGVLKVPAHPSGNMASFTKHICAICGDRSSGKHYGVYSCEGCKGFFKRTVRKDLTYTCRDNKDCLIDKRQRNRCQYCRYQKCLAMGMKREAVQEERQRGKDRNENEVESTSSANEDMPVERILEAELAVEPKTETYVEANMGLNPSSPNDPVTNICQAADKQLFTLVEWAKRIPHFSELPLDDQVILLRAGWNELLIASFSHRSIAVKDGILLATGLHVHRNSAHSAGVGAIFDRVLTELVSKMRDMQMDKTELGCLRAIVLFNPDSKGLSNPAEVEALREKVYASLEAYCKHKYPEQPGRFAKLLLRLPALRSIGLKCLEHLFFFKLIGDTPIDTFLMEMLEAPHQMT

Structure (SMILES) | Potency [1] | Potency [2] | Potency [3] | Potency [4] | Potency [5] | Potency [6] | Potency [7] | Potency [8] | Potency [9] | Potency [10] | Potency [11] | Potency [12] | Potency [13] | max response [14] | outcome [15] | Potency [16] | max response [17] | max response [18] | activity change % (negative = inhibition) [19] | Potency [20]
ClCC(Cl)CCl | inactive | inactive | inactive | inactive | inactive | inactive | inactive | inactive | inactive | inactive | inactive | inactive | inactive | -14.4% and -17.5% | inactive | inactive | 0.286% and -10.8% | 11.2% (inactive) and -5.45% (inactive) | 0.0158% (inactive) and 2.43% (inactive) | inactive
N#CCCCCC#N | inactive | inactive | inactive | inactive | inactive | inactive | inactive | inactive | inactive | inactive | inactive | inactive | inactive | 10.4% | inactive | inactive | -2.9% | 12.5% (inactive) | -18.7% (inactive) | inactive
ClCC(Cl)Cl | inactive | inactive | inactive | inactive | inactive | inactive | inactive | inactive | inactive | inactive | inactive | inactive | inactive | -11.1% | inactive |  | 2.25% | 7.8% (inactive) | 8.38% (inactive) | inactive
CC(Cl)(Cl)Cl | inactive | inactive | inactive | inactive | inactive | inactive | inactive | inactive | inactive | inactive | inactive | inactive | inactive | -3.95% and -14.6% | inactive | inactive | 0.916% and -3.55% | 5.12% (inactive) and 15.9% (inactive) | 0.316% (inactive) and -7.15% (inactive) | inactive
ClCCOCOCCCl | inactive | inactive | inactive | inactive | inactive | inactive | inactive | inactive | inactive | inactive | inactive | inactive | inactive | -19.5% | inactive | inactive | -0.61% | -0.285% (inactive) | 10.8% (inactive) | inactive
CSSC | inactive | inactive | inactive | inactive | inactive | inactive | inactive | inactive | inactive | inactive | inactive | inactive | inactive | 1.16% | inactive | inactive | -12.8% | 7.08% (inactive) | -18.7% (inactive) | inactive
CC(C)[C@]12CC(=O)[C@H](C)[C@H]1C2 | inactive | inactive | inactive | inactive | inactive | inactive | inactive | inactive | inactive | inactive | inactive | inactive | inactive | -6.67% and -9.54% | inactive | inactive | -7.72% and -9.15% | 7% (inactive) and 0.913% (inactive) | -3.76% (inactive) and 6.48% (inactive) | inactive
Cc1cc(-c2ccc(N)c(C)c2)ccc1N | inactive | inactive | inactive | inactive | inactive | inactive | inactive | inactive | inactive | inactive | inactive | inactive | inactive | -4.96% and -4.31% | inactive | inactive | -15.7% and -12.6% and -3.84% | -5.08% (inactive) and -3.85% (inactive) and -31.9% (inactive) | 4.51% (inactive) and -14.4% (inactive) | inactive
